# Reference: PubChem BioAssay AID493065 (National Center for Advancing Translational Sciences (NCATS), 2011)
# Some of the results follow. Inconclusive results are not listed. A number with no mark means an inactive call. The source made the active and inactive calls. The call rests on the fitted dose curve; in most records, active means well fitted activation curve with a large enough effect; inconclusive means small, poorly fitted or top-dose-only effect; inactive means flat fitted curve, though single readings scatter.
# Assay: Parental Cell Counter Screen Assay for Epigenetic Modulators: Hit Validation
# Conditions: mouse c127i parental cells, 30 h; Potency: fluorescent cell count; fluorescent cell count: hits give high values, concentration not given here
# Description: NIH Molecular Libraries Screening Centers Network [MLSCN] NIH Chemical Genomics Center [NCGC] MLSCN Grant: 1 X01 MH079860-01 Assay Provider: Elisabeth D. Martinez, University of Texas SW Medical Center NCGC Assay Overview: This assay is a counter screen for the Locus Derepression (LDR) assay (PubChem AID 1865). The LDR assay detects the derepression of a GFP reporter that is stably integrated in a region of the genome of murine c127i mammary cells that is presumably silenced. Compounds that cause derepression of the locus to express GFP are identified by enumerating GFP positive cells using a laser-scanning microplate cytometer. […] Compounds active in the parental c127i cells are likely fluorescent.
# NCGC Assay Protocol Summary: Three hundred cells in 5 uL per well were dispensed into black, clear-bottom 1536-well plates. Twenty-three nL compound was transferred to the assay plate and cells were incubated 30 hours at 37 C. Medium was removed, cells were washed two times with PBS, and fluorescent cells were enumerated as objects between the sizes of 20 to 120 um width and depth using a laser-scanning microplate imager (Acumen Explorer Ex3, TTP Labtech). For further details, see Johnson, RL, Huang, W, Jadhav, A, Austin, CP, Inglese, J, Martinez, ED (2008). A quantitative high-throughput screen identifies potential epigenetic modulators of gene expression. Anal Biochem 375: 237-48.
Structure (SMILES),Potency,fluorescent cell count
Cc1cccn2c(=O)c(/C=C3\SC(=S)N(CC(C)C)C3=O)c(NCCCOC(C)C)nc12,2510 nM (active),
Cc1ccc(/C=N/NC(=S)Nc2cccc(S(=O)(=O)N(C)C)c2)o1,,2%
